# The antibiotic and cytotoxicity screens of Wong et al. (2023)
# In all, about 39,000 compounds went through this assay and about 1,500 (3.8%) were called active. This is one part of a sample in which actives are shown more often than they occur.
# Test system: HSkMC (human skeletal muscle cells)
# Assay: cytotoxicity call (relative viability < 0.9)
# Details: 10 µM
row,SMILES,cytotoxicity call
1,COc1ccc(NC(=O)Nc2ccc3c(c2)C(=O)N([C@H](C)CO)C[C@@H](C)[C@H](CN(C)S(=O)(=O)c2c(C)noc2C)OCCCC[C@@H](C)O3)cc1,inactive
2,CC(C)(C)S(=O)N1Cc2cc(C(=O)Nc3ccc(-c4ccccc4)cc3)nc(-c3cccc(-c4cccc(F)c4)c3)c2[C@@H]1CCO (stereo partly drawn),active
3,COc1ccc(C(=O)O)cc1,inactive
4,C[C@H](CO)N1C[C@H](C)[C@@H](CN(C)Cc2ccccc2)OCCCC[C@H](C)Oc2ccc(NC(=O)Nc3cccc4ccccc34)cc2C1=O,active
5,CC(C)NC(=O)N(C)C[C@@H]1Oc2ccc(NC(=O)Cc3ccccc3)cc2C(=O)N([C@@H](C)CO)C[C@H]1C,inactive
6,C[C@@H]1CCCCO[C@@H](CN(C)S(=O)(=O)c2cccs2)[C@@H](C)CN([C@H](C)CO)C(=O)c2cc(NC(=O)Nc3ccc4c(c3)OCO4)ccc2O1,inactive
7,C[C@@H]1CN([C@H](C)CO)C(=O)c2cccc(NC(=O)Nc3ccc(C(F)(F)F)cc3)c2O[C@H]1CN(C)Cc1ccc(Oc2ccccc2)cc1,active
8,CCCNC(=O)N(C)C[C@@H]1Oc2cc(C#Cc3cccc(F)c3)ccc2S(=O)(=O)N([C@@H](C)CO)C[C@@H]1C,inactive
9,Cc1ccc(S(=O)(=O)Nc2ccc3c(c2)C(=O)N([C@H](C)CO)C[C@@H](C)[C@H](CN(C)S(=O)(=O)c2ccc(F)cc2)OCCCC[C@@H](C)O3)cc1,inactive
10,C[C@H](CO)N1C[C@H](C)[C@H](CN(C)C(=O)Nc2ccc(C(F)(F)F)cc2)OCCCC[C@H](C)Oc2ccc(NC(=O)Cc3ccccc3)cc2C1=O,inactive
11,COc1ccc(S(=O)(=O)Nc2cccc3c2O[C@H](CN(C)S(=O)(=O)c2ccc(C)cc2)[C@@H](C)CN([C@H](C)CO)C3=O)cc1,inactive
12,C[C@H]1CN([C@@H](C)CO)C(=O)Cc2cc(NC(=O)Cc3cn(C)c4ccccc34)ccc2O[C@H]1CN(C)Cc1ccc(C(F)(F)F)cc1,inactive
13,C[C@H](CO)N1C[C@H](C)[C@H](CN(C)C(=O)Nc2ccccc2)Oc2ncc(-c3cccc(C(F)(F)F)c3)cc2C1=O,inactive
14,O=C(Nc1ccc(C(F)(F)F)cc1)Nc1cccc(Cl)c1,active
15,C[C@@H]1CN([C@@H](C)CO)C(=O)c2cccc(NC(=O)Nc3ccc(F)cc3)c2O[C@H]1CN(C)Cc1ccc(-c2ccccc2)cc1,active
16,C[C@@H]1CCCCO[C@H](CN(C)C(=O)C2CCCCC2)[C@H](C)CN([C@H](C)CO)C(=O)c2cc(NC(=O)Cc3ccccc3)ccc2O1,inactive
17,C[C@H](CO)N1C[C@H](C)[C@H](CN(C)Cc2cccc(C(F)(F)F)c2)Oc2ncc(-c3cccc(C(F)(F)F)c3)cc2C1=O,active
18,CC(C)NC(=O)Nc1cccc2c1O[C@H](CN(C)Cc1ccc(C(=O)O)cc1)[C@H](C)CN([C@@H](C)CO)C2=O,inactive
19,COc1ccc2c3c([nH]c2c1)[C@@H](CO)N(CC1CCCCC1)C[C@]13CCN(CC1)C(=O)NC1CCCC1,inactive
20,C=C(O)C(=O)O,inactive
21,Cc1ccc(S(=O)(=O)Nc2ccc3c(c2)C(=O)N([C@H](C)CO)C[C@@H](C)[C@H](CN(C)Cc2ccc(C(F)(F)F)cc2)OCCCC[C@@H](C)O3)cc1,inactive

row,SMILES,cytotoxicity call
1,CCS(=O)(=O)N1C[C@]2(CN(C2)C(=O)Nc2c(noc2C)C)c2c(n(c3cc(ccc23)OC)C)[C@H]1CO,inactive
2,C[C@@H]1CN([C@@H](C)CO)C(=O)c2cc(NC(=O)CCN3CCOCC3)ccc2O[C@@H]1CN(C)CC1CC1,inactive
3,CC(C)=C[C@H]1[C@@H](c2nc3cc(Br)ccc3o2)C1(C)C,inactive
4,NC(=O)c1c(Cl)ncc2c1NCC2,inactive
5,C[C@H](CO)N1C[C@H](C)[C@H](CN(C)S(=O)(=O)c2cn(C)cn2)Oc2c(NC(=O)Nc3ccc4c(c3)OCO4)cccc2C1=O,inactive
6,COc1ccc(NC(=O)Nc2ccc3c(c2)CC(=O)N([C@@H](C)CO)C[C@H](C)[C@@H](CN(C)Cc2ccc(Cl)c(Cl)c2)O3)cc1,inactive
7,C[C@@H]1CN([C@@H](C)CO)C(=O)c2cc(NS(=O)(=O)c3cn(C)cn3)ccc2O[C@H]1CN(C)C(=O)Nc1ccc2c(c1)OCO2,inactive
8,CC(CCC(=O)NCC(=O)O)C1CCC2C3C(O)CC4CC(O)CCC4(C)C3CC(O)C12C (stereo not drawn),inactive
9,CCCNC(=O)N1C[C@@H](O)COC[C@H]2O[C@H](CC(=O)NCc3ccncn3)CC[C@@H]21,inactive
10,COc1ccc(C#Cc2ccc([C@@H]3[C@H]4CN(S(=O)(=O)c5cn(C)cn5)CCCCN4[C@H]3CO)cc2)cc1,inactive
11,C[C@@H]1CN([C@@H](C)CO)C(=O)c2cccc(NC(=O)C3CC3)c2O[C@@H]1CN(C)Cc1ccc(C(=O)O)cc1,inactive
12,Cn1c(=O)c2c(ncn2C[C@@H](O)CO)n(C)c1=O,inactive
13,C[C@H]1CN([C@@H](C)CO)C(=O)c2cc(NC(=O)Nc3ccc(C(F)(F)F)cc3)ccc2O[C@H]1CN(C)Cc1ccc(C(=O)Nc2ccccc2N)cc1,active
14,CON(C)c1nc(Oc2ccc(=O)[nH]n2)nc(N(C)C)n1,inactive
15,OC[C@@H]1CC[C@@H]2O[C@H](CCc3ccc(C#CCc4ccccc4)cc3)[C@@H](n3cc(-c4ccccc4)nn3)C[C@@H]2O1,inactive
16,C[C@@H]1CCCCO[C@H](CN(C)Cc2ccc(C(=O)Nc3ccccc3N)cc2)[C@@H](C)CN([C@@H](C)CO)C(=O)c2cc(NC(=O)Nc3ccc(C(F)(F)F)cc3)ccc2O1,inactive
17,C[C@@H]1CN([C@@H](C)CO)C(=O)c2cccc(NS(=O)(=O)c3cccs3)c2O[C@@H]1CN(C)C(=O)Nc1cccc2ccccc12,inactive
18,CCCCCCCCCCCCCCCC[N+](C)(C)Cc1ccccc1.[Cl-],active
19,C[C@@H]1CN([C@H](C)CO)C(=O)c2cccc(NC(=O)Nc3ccc4c(c3)OCO4)c2O[C@H]1CN(C)Cc1ccc(Oc2ccccc2)cc1,active
20,C[C@H](CO)N1C[C@H](C)[C@H](CN(C)Cc2ccc(-c3ccccc3)cc2)Oc2ccc(NC(=O)Nc3ccc(C(F)(F)F)cc3)cc2CC1=O,active
21,CCCNC(=O)N[C@H]1CC[C@@H](CC(=O)N2CCN(C)CC2)O[C@@H]1CO,inactive

row,SMILES,cytotoxicity call
1,C[C@@H]1CN([C@@H](C)CO)C(=O)c2cc(NC(=O)Nc3cccc4ccccc34)ccc2O[C@H]1CN(C)Cc1ccc(-c2ccccc2)cc1,inactive
2,C[C@@H]1CN([C@@H](C)CO)C(=O)c2cc(NS(=O)(=O)c3cccs3)ccc2O[C@@H](C)CCCCO[C@@H]1CN(C)Cc1ccc2c(c1)OCO2,inactive
3,C[C@@H]1CN([C@H](C)CO)C(=O)c2cc(NS(=O)(=O)c3ccc(F)cc3)ccc2O[C@H]1CN(C)Cc1ccc(Oc2ccccc2)cc1,inactive
4,C[C@@H]1CN([C@@H](C)CO)C(=O)c2cc(NC(=O)c3ccncc3)ccc2O[C@H]1CN(C)Cc1ccc(-c2ccccc2)cc1,inactive
5,C[C@@H]1CCCCO[C@@H](CN(C)C(=O)Nc2ccc(F)cc2)[C@@H](C)CN([C@@H](C)CO)C(=O)c2cc(NC(=O)Cc3ccccc3)ccc2O1,inactive
6,C[C@H](CO)N1C[C@H](C)[C@@H](CN(C)C(=O)Nc2cccc3ccccc23)OCCCC[C@H](C)Oc2ccc(NS(=O)(=O)c3cn(C)cn3)cc2C1=O,inactive
7,CC(C)NC(=O)N(C)C[C@@H]1Oc2ccc(NS(=O)(=O)c3cccs3)cc2C(=O)N([C@H](C)CO)C[C@@H]1C,inactive
8,CCS(=O)(=O)N1CC[C@]2(CC1)CN(CC1CCOCC1)[C@H](CO)c1c2c2ccc(cc2n1C)OC,inactive
9,COc1ccc(CN(C)C[C@H]2Oc3c(NC(=O)C4CCOCC4)cccc3C(=O)N([C@H](C)CO)C[C@@H]2C)cc1,inactive
10,CN1C[C@@H](N)CC1=O,inactive
11,CO[C@@H]1[C@@H](O[C@@H]2O[C@H](C)[C@@H](O[C@H]3C[C@@](C)(O)[C@@H](OC(=O)CC(C)C)[C@H](C)O3)[C@H](N(C)C)[C@H]2O)[C@@H](CC=O)C[C@@H](C)[C@@H](O)/C=C/C=C/CC(C)OC(=O)C[C@H]1OC(C)=O (stereo partly drawn),active
12,C[C@@H]1CN([C@H](C)CO)C(=O)c2cc(NC(=O)Nc3ccc(C(F)(F)F)cc3)ccc2O[C@@H](C)CCCCO[C@H]1CN(C)S(=O)(=O)c1cn(C)cn1,inactive
13,C[C@@H]1CN([C@H](C)CO)C(=O)c2cccc(NC(=O)CCCCCC(=O)Nc3ccccc3N)c2O[C@H]1CN(C)C(=O)Nc1ccccc1,inactive
14,C[C@@H]1CN([C@@H](C)CO)C(=O)Cc2cc(NS(=O)(=O)c3ccc(F)cc3)ccc2O[C@@H]1CN(C)Cc1ccc(Cl)c(Cl)c1,active
15,CCCC#Cc1cnc2c(c1)C(=O)N([C@H](C)CO)C[C@H](C)[C@H](CN(C)C(=O)c1ccc3c(c1)OCO3)O2,inactive
16,Cc1ccc(S(=O)(=O)Nc2ccc3c(c2)C(=O)N([C@H](C)CO)C[C@H](C)[C@@H](CN(C)Cc2ccc(Oc4ccccc4)cc2)O3)cc1,inactive
17,Cc1ccc(S(=O)(=O)N(C)C[C@H]2OCCCC[C@@H](C)Oc3ccc(NC(=O)CCC(F)(F)F)cc3C(=O)N([C@H](C)CO)C[C@H]2C)cc1,inactive
18,CN1C(=O)c2cc(NC(=O)C3CCOCC3)ccc2OC[C@@H]2O[C@H](CC(=O)NCc3ccc4c(c3)OCO4)CC[C@@H]21,inactive
19,Cc1ccc(S(=O)(=O)N(C)C[C@H]2Oc3c(NS(=O)(=O)c4ccccc4)cccc3C(=O)N([C@H](C)CO)C[C@@H]2C)cc1,inactive
20,C[C@@H]1CN([C@@H](C)CO)C(=O)c2cc(NC(=O)NC3CCCCC3)ccc2O[C@@H](C)CCCCO[C@H]1CN(C)C(=O)CCC(F)(F)F,inactive
21,COc1ccc(S(=O)(=O)Nc2ccc3c(c2)CC(=O)N([C@@H](C)CO)C[C@H](C)[C@@H](CN(C)Cc2ccc(Cl)c(Cl)c2)O3)cc1,inactive
